Experimental data from the supplement of paper PMC6555819.

These sequences were tested on RARg:RXRa (NR concentration 270 nM, RXRa partner concentration 90 nM) (assay: PBM binding z-score (relative to random genomic background probes); higher = stronger binding; sequences stand for … in GC…GCGATTGACAGCGTAGAATGAAGG).
Procedure, shortened: (§1)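 Custom Agilent 4×180K protein-binding microarrays carried double-stranded probes, each with a 34-nt variable region. These regions held direct-repeat seeds, single-nucleotide variants, half-site ablations and random human genomic background sequences. Ligand-free nuclear receptor dimers were incubated on the arrays for 1 h, antibodies against each partner (one per run) detected binding, and scanned fluorescence was regression-normalized. Binding z-scores take the random background probes as reference.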
ACTAGCAGGCCAAGTTTGGTTCACTCAAACAAAG gave a PBM binding z-score of 0.163. CCTACTGGGCCATCACGTCATTGATATCAACGTT was tested, and the PBM binding z-score was 0.0905. In the case of ACTATTAGATGAGACGAGGGCAACCGATAGGTTG, the PBM binding z-score was 0.879. GCTGATAGGTCAACTGATGGTCAGCTAAAGCTCG gave a PBM binding z-score of 6.23. Work on TCGAATAGGTTAGTCGGGGCATTCAGCCAACATA yielded a PBM binding z-score of 0.415. AGTCAAAGTCCAGGACGAGGTAACGTAAAGCACG was tested, and the PBM binding z-score was 0.451. With CCTTAAGGGTCACTCCAGGTTATAGCATCGGAGT the PBM binding z-score was 5.98. Work on CAAACTAGGGCAAAGGTCAAAGTCGAGCCAACCA yielded a PBM binding z-score of 7.57. In the case of TTACCAAGGTGAAGGTCGTTGGTCCCTCTGTAGA, the PBM binding z-score was 1.01. With CCTACTGGGCCCTTCAGAGGTCATTGATCATATG the PBM binding z-score was 3.27. CCTGCGAGGTCAATGGTCAGCTAAAGCAGCTCGC showed a PBM binding z-score of 6.01. Work on CGAACTAGGTCAGCACAGGACAGTGAAGGATGAT yielded a PBM binding z-score of 3.27. With ATCTCTAGGTAACCAAGTTCAGGGAATGCCGAAC the PBM binding z-score was 0.828. CCTTACGGGTCACCCCAGGTTATAGCATCGGAGT was tested, and the PBM binding z-score was 5.05. TCATATAGGTAAACAGGTGAAAGGCCGTAAGTTA was tested, and the PBM binding z-score was 0.793. CCAAGTTGGTCAGGAGGTCACACACCGGATATGA was tested, and the PBM binding z-score was 5.05. For GCTCGGAGGACAAGGTCAGAGCCTTGTCCGTAGA, the PBM binding z-score was 3.32. CCTCGGAGGACAACAGGAGGTCAGCGCTGCCAGA showed a PBM binding z-score of 4.12. For CAAACTACGTCACCGGAAGGTCAAAGTCCGCATG, the PBM binding z-score was 4.01. TCATATAGGTAAAAGGAGAAAGTCGGTGTGGTAA gave a PBM binding z-score of 0.181. For CGTCCAAGGTCAGAGAGGACAGTGAATGCCGAGT, the PBM binding z-score was 4.57. GCTAGCATGCCATTTGGGTCACTCAATGACGGGC gave a PBM binding z-score of 0.756. With GCTCGGAGGACAAGGTCAGAGCTTTGTCCGTAGA the PBM binding z-score was 3.28. In the case of ACTATTAGTTGAGACGAGGGCGACCGATAGGTTG, the PBM binding z-score was 0.187. For TAGCCTAGGTCATGCGAGCCAGTATAGTGTCGGC, the PBM binding z-score was 3.75. Sequence CTCGAAAGGTCGGTTGAGGTGCGTATACGGATAA has a PBM binding z-score of 2.59. TAGCCTAGGTCATTCATGGGCCAGTATAGAAAGC showed a PBM binding z-score of 4.74. For TCTTGTAGATCAACAGAGGTTAAGAAAGTGCGCT, the PBM binding z-score was 0.848. In the case of TCTTGTAGATCAAGCAGGTTATGAAAGCCTGAGT, the PBM binding z-score was 0.0667. AGAATGAGGTTACCAAAGCTCAGGGAAACGCTTG gave a PBM binding z-score of 1.91. CCTCGGAGGACAGACGGTCAGAGCTGTCCGCTTT gave a PBM binding z-score of 0.15. With CTCGAATGGTCGGTTGAGGTGAGTATACGGATAA the PBM binding z-score was -0.0812. Sequence CGTCAAAGTTCAACTAAGGAAACGTAAAGCACGC has a PBM binding z-score of 5.97. For CCTATTAGTTGACCACAAGGGCAACCGAAGCTCG, the PBM binding z-score was 1.15. Work on ATATGTAGGTTAAGGGTCATTCTGGTTGGTTCGC yielded a PBM binding z-score of 4.65. For GCTTGTAGATCAAGGTGAAGAAAGACTAAGCTAA, the PBM binding z-score was -0.139. Work on TGAATGAGGTTATAAGATCAGTGAACGTTGCAAA yielded a PBM binding z-score of 1.49. TCTTGTAGATGAATAGAGGTTAAGAAAGTGCGCT showed a PBM binding z-score of 0.961. With GCAGACAGGTGAAACGCAGGTAACTCAAGGTGGC the PBM binding z-score was 0.907. CATACAGGGTCAGCTAGGGCAGAGTAGGGACGGC gave a PBM binding z-score of 4.4.

Each sequence was assayed on RARg homodimer (NR concentration 270 nM) in the same assay as above.
Procedure, shortened: as §1
With ACTAGCAGGCCAAGTTTGGTTCACTCAAACAAAG the PBM binding z-score was 0.218. With CCTACTGGGCCATCACGTCATTGATATCAACGTT the PBM binding z-score was 0.383. With ACTATTAGATGAGACGAGGGCAACCGATAGGTTG the PBM binding z-score was 1.09. Sequence GCTGATAGGTCAACTGATGGTCAGCTAAAGCTCG has a PBM binding z-score of 6.12. In the case of TCGAATAGGTTAGTCGGGGCATTCAGCCAACATA, the PBM binding z-score was 0.436. With AGTCAAAGTCCAGGACGAGGTAACGTAAAGCACG the PBM binding z-score was 0.688. CCTTAAGGGTCACTCCAGGTTATAGCATCGGAGT was tested, and the PBM binding z-score was 6.35. With CAAACTAGGGCAAAGGTCAAAGTCGAGCCAACCA the PBM binding z-score was 6.04. TTACCAAGGTGAAGGTCGTTGGTCCCTCTGTAGA gave a PBM binding z-score of 0.783. CCTACTGGGCCCTTCAGAGGTCATTGATCATATG showed a PBM binding z-score of 2.24. Work on CCTGCGAGGTCAATGGTCAGCTAAAGCAGCTCGC yielded a PBM binding z-score of 5.99. CGAACTAGGTCAGCACAGGACAGTGAAGGATGAT showed a PBM binding z-score of 4.34. ATCTCTAGGTAACCAAGTTCAGGGAATGCCGAAC was tested, and the PBM binding z-score was 0.852. Sequence CCTTACGGGTCACCCCAGGTTATAGCATCGGAGT has a PBM binding z-score of 4.77. TCATATAGGTAAACAGGTGAAAGGCCGTAAGTTA gave a PBM binding z-score of 0.375. For CCAAGTTGGTCAGGAGGTCACACACCGGATATGA, the PBM binding z-score was 4.59. With GCTCGGAGGACAAGGTCAGAGCCTTGTCCGTAGA the PBM binding z-score was 3.39. CCTCGGAGGACAACAGGAGGTCAGCGCTGCCAGA gave a PBM binding z-score of 4.04. With CAAACTACGTCACCGGAAGGTCAAAGTCCGCATG the PBM binding z-score was 2.91. Work on TCATATAGGTAAAAGGAGAAAGTCGGTGTGGTAA yielded a PBM binding z-score of 0.123. Sequence CGTCCAAGGTCAGAGAGGACAGTGAATGCCGAGT has a PBM binding z-score of 5.67. Work on GCTAGCATGCCATTTGGGTCACTCAATGACGGGC yielded a PBM binding z-score of 0.805. Work on GCTCGGAGGACAAGGTCAGAGCTTTGTCCGTAGA yielded a PBM binding z-score of 3.6. With ACTATTAGTTGAGACGAGGGCGACCGATAGGTTG the PBM binding z-score was 0.419. TAGCCTAGGTCATGCGAGCCAGTATAGTGTCGGC was tested, and the PBM binding z-score was 3.79. In the case of CTCGAAAGGTCGGTTGAGGTGCGTATACGGATAA, the PBM binding z-score was 2.85. For TAGCCTAGGTCATTCATGGGCCAGTATAGAAAGC, the PBM binding z-score was 4.57. Work on TCTTGTAGATCAACAGAGGTTAAGAAAGTGCGCT yielded a PBM binding z-score of 0.565. TCTTGTAGATCAAGCAGGTTATGAAAGCCTGAGT was tested, and the PBM binding z-score was -0.307. For AGAATGAGGTTACCAAAGCTCAGGGAAACGCTTG, the PBM binding z-score was 1.54. With CCTCGGAGGACAGACGGTCAGAGCTGTCCGCTTT the PBM binding z-score was 1.12. With CTCGAATGGTCGGTTGAGGTGAGTATACGGATAA the PBM binding z-score was 0.168. In the case of CGTCAAAGTTCAACTAAGGAAACGTAAAGCACGC, the PBM binding z-score was 6.45. CCTATTAGTTGACCACAAGGGCAACCGAAGCTCG was tested, and the PBM binding z-score was 1.01. In the case of ATATGTAGGTTAAGGGTCATTCTGGTTGGTTCGC, the PBM binding z-score was 3.2. Sequence GCTTGTAGATCAAGGTGAAGAAAGACTAAGCTAA has a PBM binding z-score of -0.0485. With TGAATGAGGTTATAAGATCAGTGAACGTTGCAAA the PBM binding z-score was 0.953. Sequence TCTTGTAGATGAATAGAGGTTAAGAAAGTGCGCT has a PBM binding z-score of 0.531. In the case of GCAGACAGGTGAAACGCAGGTAACTCAAGGTGGC, the PBM binding z-score was 0.318. CATACAGGGTCAGCTAGGGCAGAGTAGGGACGGC gave a PBM binding z-score of 4.87.
